The values below come from PubChem BioAssay (NCI).

About 83,000 compounds went through this panel and 20% of them were active in at least one assay; those are over-represented in the sample as a whole.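 48-hour exposure, single concentration, 96-well plates; percent growth endpoint where 0 means no net growth. Active: below 10.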 Values without a mark were called inactive. Active and inactive are the calls of the source.

Among the test systems are BT-549 breast; MDA-MB-435 melanoma; SW-620 colon; MCF7 breast; HCT-116 colon; HCC-2998 colon; KM12 colon.
What all share (assay): NCI-60 one-dose screen, 48 h (100 = growth as untreated, 0 = no growth, -100 = all killed)
Conditions in all cases: 10 µM unless noted

Turning to `COc1ccc(/C=c2\c(=O)n(-c3ccccc3)c3nn4c(=O)c(=O)[nH]nc4n23)cc1`, the growth in the assay with BT-549 breast is 105%; in the assay with MDA-MB-435 melanoma, 112%; in the assay with SW-620 colon, 106%; with MCF7 breast, 102%; with HCT-116 colon it was 102%; in the assay on HCC-2998 colon, 108%. The growth in the assay with KM12 colon is 109%.

In the case of `C/C=C(\C)C(C(=O)NC1CCCCC1)N(C(=O)C1CCc2cc(F)ccc2O1)c1ccc([N+](=O)[O-])cc1` (stereo not drawn), the growth with BT-549 breast was 90.1%; with MDA-MB-435 melanoma it was 87.7%; with SW-620 colon, 94.9%; in the assay with MCF7 breast it was 77%; with HCT-116 colon, 60.3%; in the assay on HCC-2998 colon, 98.4%. The growth with KM12 colon is 95.8%.

As to `COc1ccc(C2C=C(c3ccc(Cl)cc3)N=C3SC=CN32)cc1` (stereo not drawn), the growth in the assay with BT-549 breast is 90.3%; in the assay on MDA-MB-435 melanoma it was 107%; in the assay on SW-620 colon, 97.7%; with MCF7 breast, 96.1%; with HCT-116 colon it was 104%; in the assay on HCC-2998 colon it was 119%. Moreover, the growth with KM12 colon is 112%.

Consider `O=C(NNC(=S)Nc1ccccc1)c1ccc(Nc2ncnc3c2cnn3-c2cccc(Br)c2)cc1`, for which the growth with BT-549 breast was 104%; with MDA-MB-435 melanoma, 105%; in the assay with SW-620 colon, 104%; in the assay on MCF7 breast it was 103%; in the assay on HCT-116 colon it was 98.9%; with HCC-2998 colon, 104%. Also, the growth in the assay with KM12 colon was 107%.

For `COc1ccc(/C=c2\c(=O)n(-c3ccccc3)c3nn4c(n23)=NNC42CCCCC2)cc1`, the growth with BT-549 breast is 97.3%; with MDA-MB-435 melanoma, 110%; in the assay with SW-620 colon it was 103%; in the assay on MCF7 breast it was 96.6%; with HCT-116 colon it was 95.8%; with HCC-2998 colon, 107%. Besides, in the assay on KM12 colon, the growth is 102%.

Turning to `O=C1C=CC(=O)N1c1cccc(N2C(=O)C=CC2=O)c1`, the growth was 113% with BT-549 breast; 103% in the assay on MDA-MB-435 melanoma; 4.72% (active) in the assay on SW-620 colon; 65.9% with MCF7 breast; 24.7% in the assay on HCT-116 colon; 130% in the assay on HCC-2998 colon. In addition, in the assay on KM12 colon, the growth was 122%.

As to `C[C@@H](C[C@H](CC1CC1)c1ccccc1)c1ccc2ccccc2c1`, the growth in the assay with BT-549 breast was 106%; in the assay on MDA-MB-435 melanoma, 102%; in the assay with SW-620 colon it was 93.6%; in the assay with MCF7 breast it was 108%; with HCT-116 colon, 98.6%; with HCC-2998 colon it was 101%. The growth with KM12 colon was 103%.

Take `Nc1n[nH]c2ccc([C@@H]3Nc4c(F)cc5[nH]ncc5c4[C@H]4C5CCC(C5)[C@@H]34)cc12` (stereo partly drawn): the growth with BT-549 breast is 27%; in the assay on MDA-MB-435 melanoma, -11.5% (active); in the assay with SW-620 colon it was 21.8%; in the assay with MCF7 breast, 18.5%; with HCT-116 colon it was 7.44% (active); in the assay with HCC-2998 colon, 28.1%. In addition, in the assay on KM12 colon, the growth is 10.4%.

For `Cc1ccc(NC(=O)c2[nH]c(SCCN(C)C)nc2-c2ccc(F)cc2)cc1C#Cc1cnc2cccnn12`, the growth with BT-549 breast was 94.8%; with MDA-MB-435 melanoma, 25.7%; with SW-620 colon, 0.0547% (active); in the assay on MCF7 breast it was 23.1%; in the assay on HCT-116 colon, -64.3% (active); in the assay with HCC-2998 colon, 96.3%. Further, the growth in the assay with KM12 colon is -6.46% (active).

For the molecule `C=C(C)c1ccc(/C=N/NC(N)=S)cc1`, the growth in the assay with BT-549 breast was 99.4%; with MDA-MB-435 melanoma, 87%; with SW-620 colon, 97.9%; in the assay on MCF7 breast, 51.1%; with HCT-116 colon, 84.5%; with HCC-2998 colon, 110%. Further, the growth in the assay on KM12 colon is 55.4%.

Consider `c1ccc(-c2[nH]c3ccccc3c2-c2ccccc2)cc1`, for which the growth in the assay with BT-549 breast was 110%; with MDA-MB-435 melanoma, 84.6%; in the assay with SW-620 colon it was 88.3%; with MCF7 breast it was 94.9%; in the assay on HCT-116 colon, 81.2%; in the assay with HCC-2998 colon, 114%. In the assay on KM12 colon, the growth is 92.4%.

In the case of `CCNC(=S)N(Cc1ccccc1)Cc1ccccc1`, the growth is 119% in the assay with BT-549 breast; 105% with MDA-MB-435 melanoma; 115% in the assay with SW-620 colon; 107% in the assay with MCF7 breast; 110% in the assay with HCT-116 colon; 98.3% with HCC-2998 colon. The growth with KM12 colon is 114%.

As for `CCCCN(CCCC)CCC(O)c1cc2ccc(C(F)(F)F)cc2c2cc(C(F)(F)F)ccc12` (stereo not drawn), the growth in the assay with BT-549 breast is 91.3%; in the assay on MDA-MB-435 melanoma it was 54.2%; with SW-620 colon, 40.4%; in the assay on MCF7 breast, 6.74% (active); in the assay on HCT-116 colon, 30.5%; in the assay on HCC-2998 colon, -34.8% (active). Besides, the growth with KM12 colon was 12.9%.

Consider `CCc1ccc(-c2ccc(NC3CCCCCC3)nn2)cc1S(N)(=O)=O`, for which the growth in the assay with BT-549 breast is 103%; with MDA-MB-435 melanoma it was 106%; in the assay with SW-620 colon it was 98.8%; in the assay on MCF7 breast, 95.2%; in the assay on HCT-116 colon, 103%; with HCC-2998 colon it was 102%. Further, in the assay on KM12 colon, the growth was 110%.
